Screening results from PubChem BioAssay.
BAZ2B block – inhibitors of human BAZ2B bromodomain; 360,000 tested, 4.4% active; Q9UIF8; Potency, µM (titrated, usually from 114 µM), for inactives: at the top dose activity change, negative = inhibition, usual class: inhibitors; AlphaScreen BAZ2B-H3K14Ac peptide displacement; note: potency is the fitted concentration of half-maximal effect; % is set by controls: 0 for no effect and ±100 for the full control effect; nearly all actives have a fitted effect of over 60% in size
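In this displacement format the biotinylated H3(5-23) peptide acetylated at Lys14 serves as ligand at 50 nM, with BAZ2B at 50 nM in PBS pH 7.4 containing 0.01% Tween-20. Donor and acceptor beads are 10 ug/mL final.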
PLK1 PBD block – inhibitors of human PLK1 polo-box domain binding | Plk1 PBD binding of FITC phosphopeptide, fluorescence polarization | Potency, µM, without a hit: max response, negative = inhibition, most hits filed as inhibitors | 360,000 tested, 2.8% active | AID 720504; note: potency is the fitted concentration of half-maximal effect; series mostly up to about 57 µM; % is set by controls: 0 for no effect and ±100 for the full control effect; nearly all actives have a fitted effect of over 65% in size
HP1b binding inh – blocks HP1-beta chromodomain binding to methylated histone tails; P83916; AlphaScreen HP1-beta / biotin-H3K9me3 peptide binding; Potency, µM (doses to about 114 µM), without a hit: at the top dose activity change, negative = inhibition, actives largely listed as inhibitors; 390,000 tested, 0.56% active; AID 540317; note: potency is the fitted concentration of half-maximal effect; nearly all actives have a fitted effect of over 70% in size
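HP1-beta protein (50 nM final) preincubated 30 min at room temperature with biotinylated H3(1-18)K9me3 peptide (50 nM) in PBS pH 7.4, 0.01% Tween-20, then compound added for 30 min. AlphaScreen streptavidin donor/nickel chelate acceptor beads (10 ug/mL final), 30 min dark, luminescence read.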
JMJD2A Tudor – blocks the human JMJD2A Tudor domain. Potency, µM (doses to about 114 µM), for inactives: at the highest dose activity change, negative = inhibition, most hits filed as inhibitors. 390,000 tested, 4.4% active. AID 504339. AlphaScreen JMJD2A-Tudor / H3K4me3 peptide binding; note: potency is the fitted concentration of half-maximal effect; % is set by controls: 0 for no effect and ±100 for the full control effect; nearly all actives have a fitted effect of over 50% in size
Target sequence (O75164 whole entry, looked up, the tested form may be a part): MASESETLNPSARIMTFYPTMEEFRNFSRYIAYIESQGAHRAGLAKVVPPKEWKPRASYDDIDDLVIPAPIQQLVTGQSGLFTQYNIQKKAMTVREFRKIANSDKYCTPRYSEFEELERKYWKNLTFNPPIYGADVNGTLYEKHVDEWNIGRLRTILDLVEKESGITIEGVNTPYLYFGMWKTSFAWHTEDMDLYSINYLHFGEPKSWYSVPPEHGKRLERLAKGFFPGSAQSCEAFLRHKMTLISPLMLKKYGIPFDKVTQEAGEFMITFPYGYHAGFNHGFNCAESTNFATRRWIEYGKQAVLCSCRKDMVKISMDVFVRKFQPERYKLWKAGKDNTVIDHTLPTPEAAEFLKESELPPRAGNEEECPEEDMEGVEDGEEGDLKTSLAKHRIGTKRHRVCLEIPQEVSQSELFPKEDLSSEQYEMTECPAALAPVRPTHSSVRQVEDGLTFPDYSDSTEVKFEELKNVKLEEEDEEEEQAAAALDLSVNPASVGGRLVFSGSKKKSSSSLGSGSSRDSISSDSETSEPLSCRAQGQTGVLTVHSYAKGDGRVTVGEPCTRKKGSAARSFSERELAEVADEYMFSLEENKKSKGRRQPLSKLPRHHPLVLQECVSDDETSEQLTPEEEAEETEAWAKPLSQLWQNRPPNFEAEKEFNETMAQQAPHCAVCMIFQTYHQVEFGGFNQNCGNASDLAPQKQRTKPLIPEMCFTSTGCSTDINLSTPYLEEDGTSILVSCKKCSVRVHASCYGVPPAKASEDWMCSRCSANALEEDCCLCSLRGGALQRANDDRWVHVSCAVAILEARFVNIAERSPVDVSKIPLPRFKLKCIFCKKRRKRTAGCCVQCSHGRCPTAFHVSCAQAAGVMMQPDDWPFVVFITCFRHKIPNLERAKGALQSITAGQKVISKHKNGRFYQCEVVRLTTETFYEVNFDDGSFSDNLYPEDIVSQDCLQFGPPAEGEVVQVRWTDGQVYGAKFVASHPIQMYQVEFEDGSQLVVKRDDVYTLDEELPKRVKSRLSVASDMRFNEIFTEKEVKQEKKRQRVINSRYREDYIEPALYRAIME
PI5P4K alpha inh – blocks human PI5P4K alpha kinase activity; P48426; PI5P4Kalpha enzyme, ADP-Glo luminescence, 60 min; stronger effect = lower value; max response, %; 330,000 tested, 1.2% active; active = max response of -50% or lower; inconclusive = between -30% and -50%; inactive = -30% or higher; note: value at the top dose of about 77 µM; % is set by controls: 0 for no effect and ±100 for the full control effect
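Enzyme plus substrate dispensed, test compounds pinned in, then ATP (5 microM final) added. After 60 min at RT, ADP-Glo reagent 1 for 45 min and reagent 2 for 30 min preceded luminescence imaging.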
G9a inh – blocks human histone lysine methyltransferase G9a; Q96KQ7; G9a H3K9 monomethylation, AlphaScreen, 2 h; Potency, µM (highest dose often 102 µM), for the others: top-dose activity, negative = inhibition, most hits filed as inhibitors; 350,000 tested, 8.8% active; AID 504332; note: potency is the fitted concentration of half-maximal effect; % is set by controls: 0 for no effect and ±100 for the full control effect; nearly all actives have a fitted effect of over 75% in size
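Step 1: enzyme (final 20 nM) with compound, 15 min RT. Step 2: substrate peptide 500 nM and SAM 20 uM, 2 h RT. Step 3: anti-H3K9me1 antibody and AlphaScreen beads, 10 min, then plate read.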
Active calls of the source: *; ? = inconclusive; / = no result given; [ ] = remark or other dose. An excerpt weighted towards active compounds, which were near 12% of everything screened. Unless noted, calls come from the whole dose curve; as a rule, active = well fitted curve in the direction sought with a large enough effect; inconclusive = small, poorly fitted or top-dose-only effect, or another doubt; inactive = no such curve, though single readings can be large; an effect the other way counts as inactive or inconclusive.

SMILES	BAZ2B block	PLK1 PBD block	HP1b binding inh	JMJD2A Tudor	PI5P4K alpha inh	G9a inh
COc1ccc(O)c(CN2CCC(n3nccc3NC(=O)CCOc3ccccc3)CC2)c1	?	-17.6%	10.5%	-35.6%	1.9	/
COc1ccc(CCNC(=O)CN2CCN(Cc3ccccc3F)C2=O)cc1OC	-1.7%	-0.5%	-16.9%	-20.1%	-1.6	12.5%[59 µM]
COc1cc(C2NC(=S)NC3=C2CCc2ccccc23)cc(OC)c1OC (stereo unspecified)	2.1%	-28.9%	-9.7%	-16.7%	0.8	10µM*
CC(=O)Nc1ccc(NC(=O)CNC(=O)c2cccc(C)c2)cc1	7.7%	-9.1%	-6.7%	-16.4%	5.3	10.7%[59 µM]
Nc1nc2c(s1)COc1ccccc1-2	-25.6%	18.9µM*	?	-32.0%	-15.5	31.6µM*
CC(C)c1cc(C(=O)O)c2cnn(C(C)C)c2n1	-3.7%	26.7µM*	18.9%	?	-9.7	-29.5%
COc1ccc(C(=O)NC(=S)N(Cc2ccccc2)Cc2ccccc2)cc1	8.91µM*	-10.8%	?	56.2µM*	-0.8	59.1%[12.7 µM]
COc1ccc(OC)c(NCc2cccn2-c2nnc(N3CCC(C)CC3)s2)c1	-32.0%	/	?	?	/	7.94µM*
COc1ccc(-c2nc(C)c(CCNC(=O)c3cc(OC)c(OC)c(OC)c3)s2)cc1OC	-12.1%	/	10.0%[57 µM]	-15.8%	/	-4.6%[59 µM]
Cc1ccc(NS(=O)(=O)c2cc3c(cc2Cl)CCC(=O)N3)cc1C	/	/	/	-8.2%	/	/
COc1cc(C2CC(=O)Oc3c(C(CCN4CCOCC4)c4ccc(N(C)C)cc4)c(OC)cc(OC)c32)cc(OC)c1OC (stereo unspecified)	44.7µM*	-6.5%	?	39.8µM*	-0.4	?
Nc1nc(NCc2ccco2)nc(N2CCOCC2)c1[N+](=O)[O-]	-12.6%	4.2%	16.3%	-14.6%	-8.2	13.8%[12.7 µM]
CC[C@H](C)C1OC(=O)[C@@H](C)[C@@H](CC)NC(=O)[C@H](C)N(C)C(=O)C(C)(C)C(=O)C(C)NC(=O)[C@H](Cc2ccc(OC)cc2)N(C)C(=O)[C@H](C(C)C)N(C)C(=O)CNC(=O)[C@H](CC(C)C)N(C)C(=O)CNC1=O (stereo partly specified)	/	-7.8%	/	/	4.2	/
CNC(=S)N/N=C/c1c(C)cccc1Cl	-12.6%	-11.7%	14.7%	-8.7%	-8.8	10.4%
CC(C)c1nc(CNC(=O)C2CCC(=O)N(CCc3cccc(F)c3)C2)cs1 (stereo unspecified)	0.8%	1.4%	26.6%	-1.4%	-2.8	?
CCOc1ccc(N2C(=O)C3Sc4[nH]c(=O)sc4C(/C=C/c4ccccc4)C3C2=O)cc1 (stereo unspecified)	44.7µM*	?	?	39.8µM*	-25.2	11.2µM*
Cc1cc(OC(C)C(=O)NCCCn2ccnc2)c2c(C)c(C)c(=O)oc2c1 (stereo unspecified)	?	3.8%	35.1%	-9.7%	2.7	9.2%[0.0925 µM]
O=c1c2ccccc2sn1-c1nccs1	5.01µM*	2.38µM*	?	5.62µM*	-80.9*	1.41µM*
COc1ccccc1CCNC(=O)Cc1ccc(NC(=O)N2CCSc3ncccc32)cc1	-15.9%	/	-10.2%	-17.6%	/	?
COC(=O)c1ccc(C2NC(C(=O)O)CS2)cc1 (stereo unspecified)	?	-6.8%	-63.1%	6.31µM*	/	3.55µM*
O=C(Nc1nc(-c2ccncc2)cs1)c1ccco1	-9.1%	-20.1%	21.1%	-15.5%	-14.0	35.5µM*
CCN(CC)S(=O)(=O)c1ccc(C)c(NC(=S)N2CCN(Cc3ccc4c(c3)OCO4)CC2)c1	?	?	-5.5%	?	1.6	?
OCCC1CN(Cc2c(O)ccc3ccccc23)CCN1CCc1ccccc1 (stereo unspecified)	-29.5%	23.8µM*	-1.7%	?	2.2	2µM*
Cc1ccc2nc(NC(=S)NC(=O)c3ccc(OC(C)C)cc3)sc2c1	56.2µM*	-7.2%	22.0%	-5.1%	-2.7	/
CCCCOCCCNCc1cccn1CCN1CCOCC1	-35.5%	-6.9%	-23.5%	7.94µM*	-3.9	?
CCNc1ccc(S(=O)(=O)N(C)C)cc1NCC(=O)Nc1ccccc1F	-34.5%	-6.1%	10.2%	-22.0%	-8.6	?
S=c1[nH]nc(COc2ccccc2)n1/N=C/C=C/c1ccccc1	?	-14.4%	-15.6%	?	1.6	1.58µM*
